L3MBTL1 inh: L3MBTL1 (human) inhibition; AlphaScreen L3MBTL1–H3K9me1 peptide binding; AID 485360; actives 0.66% (n = 230,000); Potency, µM (highest dose often 57.1 µM), without a hit: top-dose activity, negative = inhibition, hits mostly inhibitors; Q9Y468; also: potency is read from the fitted curve at half-maximal effect; % is scaled to controls: 0 for no effect and ±100 for the full control effect; nearly all actives have a fitted effect of over 60% in size
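First, the protein-peptide complex forms for 30 min at room temperature (L3MBTL1 50 nM, biotinylated H3K9me1 peptide 75 nM). Next, compounds are pin-transferred and incubated 30 min. Finally, AlphaScreen beads are added and read after 30 min.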
Pol iota inh: blocks human DNA polymerase iota activity. actives 1% (n = 390,000). Potency, µM (series often up to 115 µM), without a hit: at the highest dose activity, negative = inhibition, actives largely listed as inhibitors. Q9UNA4. Pol iota fluorescent replication assay, 10 min; also: potency is read from the fitted curve at half-maximal effect
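Fluorescent replication assay read twice, at 0 min and 10 min after adding 50 nM (final) substrate. Enzyme (10 nM) and compounds were first incubated 15 min at room temperature; enzyme-free buffer wells were negative controls.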
Pol kappa inh-1: inhibitors of human DNA polymerase kappa. Q9UBT6. purified Pol kappa, fluorescent DNA synthesis assay, 10 min. Potency, µM (highest dose often 107 µM), for the others: top-dose activity, negative = inhibition, hits mostly inhibitors. actives 0.53% (n = 400,000); also: potency is read from the fitted curve at half-maximal effect; % is scaled to controls: 0 for no effect and ±100 for the full control effect
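Enzyme at 10 nM met test compounds for 15 min at room temperature. Substrate addition (50 nM final) began the reaction, which was monitored by fluorescence at 0 and 10 min.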
APE1 inh: blocks human APE1 abasic DNA cleavage; P27695; Potency, µM (top dose mostly 65.8 µM), for the others: at the top dose activity change, negative = inhibition, usual class: inhibitors; recombinant APE1, TAMRA/BHQ-2 abasic DNA cleavage fluorescence; actives 0.35% (n = 350,000); AID 2517;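 also: potency is read from the fitted curve at half-maximal effect; plate controls were vehicle for no effect and reference inhibitor for full effect; nearly all actives have a fitted effect of over 55% in size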
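Quantitative HTS: incision of a TAMRA/BHQ-2 double-stranded substrate bearing a tetrahydrofuran abasic site by 0.75 nM APE1 raises fluorescence. Substrate 50 nM final, added after 15 min compound preincubation at room temperature; progress as third-minus-first kinetic read difference.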
Pol eta inh-1: blocks human DNA polymerase eta activity; Q9Y253; recombinant Pol eta, fluorescent DNA replication assay; Potency, µM (highest dose often 114 µM), without a hit: at the top dose activity change, negative = inhibition, hits mostly inhibitors; actives 1.2% (n = 390,000); AID 588591; also: potency is read from the fitted curve at half-maximal effect; % is scaled to controls: 0 for no effect and ±100 for the full control effect
Target sequence (Q9Y253 whole entry, looked up): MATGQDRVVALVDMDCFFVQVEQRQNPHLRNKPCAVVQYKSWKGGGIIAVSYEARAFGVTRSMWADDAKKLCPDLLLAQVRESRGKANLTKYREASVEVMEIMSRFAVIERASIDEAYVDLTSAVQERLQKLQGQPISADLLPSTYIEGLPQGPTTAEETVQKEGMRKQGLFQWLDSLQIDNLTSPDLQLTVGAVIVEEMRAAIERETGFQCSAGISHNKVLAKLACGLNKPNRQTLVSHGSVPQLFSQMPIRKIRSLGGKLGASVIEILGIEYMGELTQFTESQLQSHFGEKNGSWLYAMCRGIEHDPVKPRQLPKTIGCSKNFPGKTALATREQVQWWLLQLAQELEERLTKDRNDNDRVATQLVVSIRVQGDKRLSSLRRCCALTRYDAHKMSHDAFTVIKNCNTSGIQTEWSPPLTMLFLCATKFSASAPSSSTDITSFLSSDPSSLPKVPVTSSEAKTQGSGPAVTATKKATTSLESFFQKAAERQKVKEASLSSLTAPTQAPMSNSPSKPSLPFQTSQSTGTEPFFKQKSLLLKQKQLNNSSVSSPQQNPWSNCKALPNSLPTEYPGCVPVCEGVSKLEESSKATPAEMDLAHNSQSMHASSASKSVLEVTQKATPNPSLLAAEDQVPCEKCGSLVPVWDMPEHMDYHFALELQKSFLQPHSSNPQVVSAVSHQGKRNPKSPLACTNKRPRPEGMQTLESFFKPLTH
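Pol eta (10 nM) was preincubated with compounds for 15 min at room temperature, after which fluorescent replication substrate (50 nM final) was added to start the reaction. Fluorescence was read kinetically at 0 and 10 min.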
Pol beta inh: DNA polymerase beta (human) inhibition | actives 1.3% (n = 340,000) | Pol beta primer extension/strand displacement, fluorescence kinetic | AID 485314 | Potency, µM (highest dose often 114 µM), without a hit: top-dose activity change, negative = inhibition, hits mostly inhibitors | P06746; also: potency is read from the fitted curve at half-maximal effect; % is scaled to controls: 0 for no effect and ±100 for the full control effect
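Preincubation: enzyme (10 nM) with compound, 15 min, RT. Reaction: substrate added to 50 nM final. Reads: 0 and 10 min. Analysis: normalized, Hill fit.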
GALK confirm: confirmation of human galactokinase (GALK) inhibitors | shares compounds with Pol eta inh-1 | purified GALK, Kinase-Glo ATP depletion luminescence | Potency, µM (doses to about 115 µM), for inactives: at the highest dose activity, negative = inhibition, actives largely listed as inhibitors | actives 70% (n = 150)
GALK redox cs: redox cycling activity in phenol red-HRP assay | AID 2035 | actives 40% (n = 150) | shares compounds with Pol eta inh-1 | Potency, µM (doses to about 115 µM), for inactives: at the highest dose activity change, negative = H2O2 signal, usual class: inhibitors | Phenol red-HRP H2O2 redox cycling, absorbance 600 nm
HEK293 tox: reduces HEK-293 cell viability in GALK counter-screen; shares compounds with Pol eta inh-1; HEK-293 viability, ATP luminescence (CellTiter-Glo), 24/48 h; Potency, µM (doses to about 46.1 µM), for the others: at the top dose activity change, negative = cytotoxicity, hits mostly inhibitors; actives 10% (n = 170); also: potency is read from the fitted curve at half-maximal effect; % is scaled to controls: 0 for no effect and ±100 for the full control effect
Pol kappa inh-2: Pol kappa (human) inhibition, cherry-pick confirmation. AID 720501. shares compounds with Pol eta inh-1. actives 76% (n = 920). Potency, µM, usual class: inhibitors. purified Pol-kappa, fluorescent strand-displacement substrate; also: potency is read from the fitted curve at half-maximal effect
Pol eta inh-2: Pol eta (human) inhibition, cherry-pick confirmation; shares compounds with Pol eta inh-1; Pol eta primer extension, TAMRA/BHQ fluorescence, 10 min; Potency, µM, hits mostly inhibitors; actives 64% (n = 2,600); also: potency is read from the fitted curve at half-maximal effect
* = called active by the depositor; ? = inconclusive; · = no result shown; [ ] = another dose, or the depositor's remark. Compounds with a hit are over-represented: about 2.5% of the library has one in this group of screens. Calls follow the shape of the dose curve; as a rule, active = well fitted curve in the direction sought with a large enough effect; inconclusive = small, poorly fitted or top-dose-only effect, or another doubt; inactive = no such curve, though single readings can be large; an effect the other way counts as inactive or inconclusive.

SMILES	L3MBTL1 inh	Pol iota inh	Pol kappa inh-1	APE1 inh	Pol eta inh-1	Pol beta inh	others
COc1ccc(C(=O)/C=C/c2ccsc2)cc1CSCC(=O)O	·	12.6µM*	-17.3%	-10.3%	20µM*	35.5µM*	Pol eta inh-2=75.7*
COC(=O)c1c(NC(=O)Cc2cccs2)sc2c1CCCC2	?	44.7µM*	?	?	14.1µM*	?	Pol eta inh-2=?
CC(=O)OCC(=O)[C@@]1(O)CCC2C3CCC4=CC(=O)C=CC4(C)C3C(O)C[C@]21C (stereo partly drawn)	·	·	3.7%[60.1 µM]	·	·	·
COc1ccc(Nc2c3c(nc4ccc(NC(=O)/C=C/c5cc(OC)c(OC)c(OC)c5)cc24)CCCC3)cc1OC	·	?	?	·	3.0%	22.6%
Cc1cc(=O)oc2cc(OCC(=O)N3c4ccccc4NC(=O)C3(C)C)ccc12	?	39.8µM*	?	-21.2%	56.2µM*	·	Pol eta inh-2=?
C=CCc1cccc2cc(C(=O)Nc3ccc(F)cc3)c(=O)oc12	-2.4%	2.5%	-24.8%	18.3%	-0.9%	-29.6%
O=C(Nc1cccnc1)C1CC(=O)N(c2ccc(F)cc2)C1 (stereo not drawn)	·	13.9%	-0.1%	27.2%	-11.0%	0.6%
COc1ccc2c3c(cccc13)OC2=O	·	-2.8%	-10.6%	37.7%	-9.3%	?
CC(=O)N=C1SC2CS(=O)(=O)CC2N1c1ccc(-c2nc3ccc(C)cc3s2)cc1 (stereo not drawn)	-7.2%	·	·	-1.7%	·	-2.9%
O=S(=O)(Nc1ccc(O)c(Sc2nc3ccccc3s2)c1)c1cc(Cl)ccc1Cl	·	?	?	·	79.4µM*	?	Pol eta inh-2=?
Cc1cccc(Cn2c(=O)n(CCc3ccccc3)c(=O)c3c(C)c(C)sc32)c1	·	27.7%	7.4%	·	·	1.4%
C#CCCCO/N=C1/C[C@@H](O)[C@@H](O)[C@@H]2[C@@H]3C(=O)N(C(C)(C)C)C(=O)[C@H]3CC[C@H]12	·	·	·	11.5%[12.4 µM]	·	·
COc1ccc2nc(-c3cccc(F)c3)sc2c1	·	·	·	-1.4%	·	·
O=C(O)c1cccc(NC(=S)NC(NC(=O)c2ccccc2[N+](=O)[O-])C(Cl)(Cl)Cl)c1 (stereo not drawn)	·	24.7%	-10.0%	2.2%	-15.0%	-7.2%
O=C(O)c1ccc(N/N=C/c2cc3ccccc3nc2Cl)cc1	·	10.2%	-24.5%	-10.9%	44.7µM*	-28.2%	Pol eta inh-2=?
O=C1/C(=C/c2ccccc2Cl)SC(=S)N1CCCC(=O)N(CCO)c1ccccc1	·	39.3%	-5.1%	4.5%	-20.8%	3.1%

Bioassay records as filed in PubChem.
